PubChem BioAssay (NCATS)
Inconclusive results are not listed. Active and inactive are the calls of the source. Calls follow the shape of the dose curve; as a rule, active = well fitted inhibition curve with a large enough effect; inconclusive = small, poorly fitted or top-dose-only effect; inactive = flat fitted curve, though single readings scatter.

Each compound was assayed on CRL-7250 (assay: qHTS assay to identify novel small-molecules to repurpose for Merkel cell carcinoma treatment (AID 1296009; also: nearly all actives have a fitted effect of over 60% in size)). Conditions: MCC and control cell lines, CellTiter-Glo viability, 72 h; series mostly up to 92 µM; activity change, negative = cytotoxicity: at the top concentration.
Summary of the method: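 Luminescence from CellTiter-Glo, read 10 min after addition at room temperature, reported viability following a 72 hr, 37 degree celsius treatment with NPC or MIPE compounds in titration; values normalized to plate controls.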

| Compound | outcome |
| --- | --- |
| CC(=O)NC(C(=O)OC1CCC(C)(C)C2CC=C3C(=O)OCC3C12C)C(C)C (configuration not stated) | inactive |
| CCCC(N[C@@H](C)C(=O)N1[C@H](C(=O)O)C[C@@H]2CCCC[C@@H]21)C(=O)OCC (some centres not stated) | inactive |
| CC1(C)C2CCC1(C)C(OC(=O)C(O)(CC(=O)O)CC(=O)O)C2 (configuration not stated) | inactive |
| C[C@@H]1O[C@@H](O[C@H]2[C@H](OC(=O)[C@]34CCC(C)(C)C[C@H]3C3=CCC5[C@@]6(C)C[C@@H](O)[C@@H](O[C@@H]7O[C@H](CO)[C@@H](O)[C@H](O)[C@H]7O)[C@@](C)(CO)C6[C@H](O)C[C@@]5(C)[C@]3(C)CC4)OC[C@H](O)[C@@H]2O)[C@H](O)[C@H](O[C@@H]2OC[C@](O)(CO)[C@H]2O)[C@H]1O[C@@H]1OC[C@@H](O)[C@H](O[C@H]2O[C@H](C)[C@@H](O)[C@H](O)[C@@H]2O)[C@H]1O (some centres not stated) | inactive [at 9.27 µM] |
| CC1CCC23COC(=O)C2=CC(O)CC3C1(C)CCC1=CC(=O)OC1O (configuration not stated) | inactive |
| COc1ccc(C2=CC(=O)OC2Cc2ccc(O)cc2)c(O)c1 (configuration not stated) | inactive |
| COc1cc2ncnc(Nc3ccc(O)cc3)c2cc1OC | inactive |
| CC(=O)O[C@@H]1[C@H]2[C@@H](OC(=O)c3ccccc3)[C@@H](C)C[C@]2(O)[C@H](OC(C)=O)[C@@]2(C)[C@@H]3CC(C)(C)C(=O)[C@]3(OC(C)=O)C[C@@]12C | inactive [at 17.4 µM] |
| C[C@@H]1CC[C@H]2C(C)(C)[C@H](O)[C@H](O)C[C@]2(C)[C@@]12Cc1c(O)cc3c(c1O2)CNC3=O | inactive |
| COC1CCCC/C(C)=C/C2C=C(C)C(C)C3C(CC(C)C)NC(=O)C23C(=O)C1 (configuration not stated) | inactive [at 17.4 µM] |
| COC1CC(O[C@H]2CC[C@@]3(C)C(=CC[C@]4(O)C3[C@H](OC(C)=O)[C@@H](OC(=O)c3ccccc3)[C@]3(C)[C@@H](C(C)=O)CC[C@@]34O)C2)OC(C)C1OC1CC(OC)C(OC2CC(OC)C(OC3OC(C)C(OC4OC(CO)C(O)C(O)C4O)C(OC)C3O)C(C)O2)C(C)O1 (some centres not stated) | inactive [at 9.27 µM] |
| CC(C)(C)c1ccc(C(=O)Nc2cn3cc(-n4ccnc4)ccc3n2)cc1 | inactive |
| COC(=O)C1=CO[C@@H](O[C@@H]2O[C@H](CO)[C@@H](O)[C@H](O)[C@H]2O)[C@@H]2[C@@H](CO)[C@@H](O)C(O)[C@H]12 (some centres not stated) | inactive [at 17.4 µM] |
| C=C[C@H]1C(O[C@@H]2O[C@H](CO)[C@@H](O)[C@H](O)[C@H]2O)OC=C2C(=O)N3CCc4c([nH]c5ccccc45)[C@H]3C[C@H]21 (some centres not stated) | inactive [at 17.4 µM] |
| COc1ccc(/C=C/C(=O)O[C@@H]2[C@@H](OC(C)=O)[C@@H](OC(C)=O)[C@H](O[C@H]3[C@@H]4C=CO[C@@H](O[C@@H]5O[C@H](CO)[C@@H](O)[C@H](O)[C@H]5O)[C@@H]4[C@@]4(CO)O[C@@H]34)O[C@H]2C)cc1 | inactive [at 17.4 µM] |
| CC1=C(C)C(=O)OC(C(C)C2CCC3C4C5OC5C5(O)CC(OC6OC(CO)C(OC7OC(C)C(O)C(O)C7O)C(O)C6O)CC(O)C5(C)C4CCC23C)C1 (configuration not stated) | inactive [at 17.4 µM] |
| O=S(=O)(c1ccccc1)N(CC(F)(F)F)c1ccc(C(O)(C(F)(F)F)C(F)(F)F)cc1 | inactive |
| C=CC(C)(CC/C=C(\C)C(=O)OC)OC1OC(COC(=O)CC(C)(O)CC(=O)O)C(OC2OC(CO)C(O)C(O)C2O)C(O)C1O (configuration not stated) | inactive [at 17.4 µM] |
| COc1cc(C(=O)O)ccc1OC1OC(CO)C(O)C(O)C1O (configuration not stated) | inactive |
| OC[C@H]1O[C@@H](Oc2ccccc2)[C@H](O)[C@@H](O)[C@@H]1O | inactive |
| CC(C)c1c(O)ccc2c1CC[C@H]1C(C)(C)CCC[C@]21C | inactive |
| CC1=C[C@@H]2[C@H]3[C@@H]4O[C@@](C)(CC[C@H]4O)[C@H]3CC(=O)[C@]23C(=O)N[C@@H](CC(C)C)[C@@H]3[C@@H]1C | inactive |
| CC1(C)O[C@H]2CC(=O)OC[C@@]23C1=C(O)C(=O)[C@]1(C)C3CC[C@@]2(C)[C@H](c3ccoc3)OC(=O)[C@H]3O[C@]321 (some centres not stated) | inactive [at 17.4 µM] |
| C=C1C(=O)OC2CC(C)=C(C(C)CCCO)C(O)C12 (configuration not stated) | inactive |
| CC1(C)O[C@@]2(C)CC[C@@H]1C[C@@H]2OC1OC(CO)C(O)C(O)C1O (some centres not stated) | inactive |
| CC1CC(=O)C2C(O)(C1)CC(O)C13OC1c1c(O)cccc1C(=O)C23O (configuration not stated) | inactive |
| CC1CCC2(OC1)OC1CC3C4CC=C5CC(O)CC(O[C@@H]6OC[C@@H](O)[C@H](O)[C@H]6O)C5(C)C4CCC3(C)C1(O)C2C (some centres not stated) | inactive [at 17.4 µM] |
